SENP8 block-1 = blocks human SENP8 cleavage of Nedd8 substrate; recombinant SENP8, Nedd8 substrate fluorescence; 0.64% of 360,000 active; Q96LD8; AID 602440; inhibition, % at 20 µM; in the data active = inhibition mostly above about 40%, no sharp cut-off; inactive = mostly below about 27%
SENP8 block-2 = inhibitors of human SENP8 protease; purified SENP8, Z-RLRGG-aminoluciferin cleavage, luminescence; inhibition, % at 10 µM; 1.2% of 330,000 active; AID 2540; in the data active = inhibition above about 50%
HSP90 inh = blocks HSP90-mediated luciferase refolding in reticulocyte lysate; Rabbit reticulocyte lysate, luciferase refolding luminescence, 3 h; 0.91% of 290,000 active; inhibition, % at 5.6 µM;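 active = inhibition above the screen-wide mean plus 3 SD, computed separately per campaign, cut at about 16% in these data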;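 note: 0% = DMSO wells and 100% = 60 µM geldanamycin wells; inhibitors lower the luminescence because luciferase stays unfolded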
SENP6 inh = blocks the human protease SENP6; Q9GZR1; Recombinant SENP6 catalytic domain, aminoluciferin luminescence; inhibition, % at 10 µM; 1.8% of 330,000 active;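 active = inhibition above about 50% at the single tested dose, limit read from the data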;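 note: plate controls were DMSO wells with enzyme for no effect and DMSO wells lacking enzyme for full effect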
SENP7 inh = inhibitors of human SENP7 protease; inhibition, % at 5 µM; 1.5% of 330,000 active; Q9BQF6; recombinant SENP7, Z-RLRGG-aminoluciferin luminescence, 40 min;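 active = inhibition above about 50% at the single test dose, limit read from the data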;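 note: plate controls were DMSO with enzyme for no effect and no enzyme buffer wells for full effect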
Target sequence (Q9BQF6 706-1050 limits assumed): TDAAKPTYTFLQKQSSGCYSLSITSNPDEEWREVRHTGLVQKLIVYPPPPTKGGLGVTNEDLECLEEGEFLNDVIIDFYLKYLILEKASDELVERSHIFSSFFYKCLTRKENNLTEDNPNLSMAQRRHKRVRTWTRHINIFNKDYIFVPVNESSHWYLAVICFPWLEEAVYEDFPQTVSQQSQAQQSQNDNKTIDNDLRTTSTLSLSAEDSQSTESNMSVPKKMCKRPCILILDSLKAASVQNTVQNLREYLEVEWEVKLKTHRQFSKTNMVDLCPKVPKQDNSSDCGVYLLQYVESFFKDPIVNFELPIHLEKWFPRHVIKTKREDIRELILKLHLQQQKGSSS
SENP8 conf = confirmation of human SENP8 protease inhibitors. inhibition, % at 25 µM. AID 624319. purified SENP8, Nedd8-AMC/pro-Nedd8 cleavage fluorescence, 30 min. 15% of 1,400 active. shares compounds with SENP8 block-1; in the data active = inhibition mostly above about 39%, no sharp cut-off; inactive = mostly below about 34%
* marks the source's active call; other numbers are inactive results; x = no result shown. This is a sample that favours compounds with a hit; in the whole collection about 2.8% have one here.

SMILES	SENP8 block-1	SENP8 block-2	HSP90 inh	SENP6 inh	SENP7 inh	SENP8 conf
O=C(Nc1nc2ccccc2[nH]1)c1ccccc1[N+](=O)[O-]	12.3	2.7	1.1	-9.5	2.3	x
O=[N+]([O-])c1ccc(/C=N\N2CCN(Cc3ccccc3Cl)CC2)cc1	32.2	x	x	x	x	x
Cc1nc2ccccc2n1/N=C/c1ccc([N+](=O)[O-])o1	41.9*	14.3	1.7	19.0	2.3	47.2*
O=C1OC2(CCCCC2)OC(=O)C1=CNc1ccc2c(c1)OCO2	-58.1	-2.0	3.3	0.6	0.6	x
CCCn1c(=O)c(C(=O)OCC)c(O)c2cc(Br)ccc21	5.8	2.9	5.9	4.6	2.2	x
O=C(Nc1ccc(N2CCCC2)cc1)c1ccccc1[N+](=O)[O-]	35.0*	5.4	3.0	6.7	2.5	21.4
CCCCOc1cc(NCc2ccccc2)c2ncn(C(C)C)c2c1	50.8*	8.2	x	-2.7	17.7	64.7*
COc1ccc([N+](=O)[O-])cc1NC(=O)C(C)N1CCN(C(=O)c2ccco2)CC1 (stereo not given)	37.9*	-0.3	-0.8	-13.3	-8.9	16.0
Cc1ccc(NS(=O)(=O)c2ccc(C(=O)NCc3cccnc3)cc2)cc1	3.4	-2.4	-2.2	12.5	-7.9	x
COc1ccc2oc(=O)c(-c3csc(Nc4cccc(O)c4)n3)cc2c1	-248.7	-6.6	-0.2	-24.8	-0.5	x
CC1(c2ccccc2)CC(C)(C)n2c(O)c(C3=NC(=S)NC3=O)c3cccc1c32 (stereo not given)	49.9*	-0.7	2.8	-6.9	2.7	15.6
C/C(=C\C(=O)c1ccccc1)Nc1ccc(O)cc1	84.2*	-5.4	8.4	9.3	17.4	16.1
C[C@@]12C(=O)Nc3ccc(F)cc3C(=O)N1[C@H]1c3cc(Cl)ccc3OC[C@@H]1[C@@H]2c1ccccc1	-12.8	-0.1	x	-9.3	-3.1	x
O=C(c1ccccc1)c1ccccc1	61.2*	-4.5	x	-0.4	1.4	6.8
C[N+]1(C)CCC(=C2c3ccccc3CC(=O)c3sccc32)CC1	75.1*	2.9	4.0	35.9	14.2	55.9*
CCN(CC)CCCOC(=O)C(c1ccccc1)c1ccccc1	61.7*	3.9	1.5	-13.8	3.0	17.8
COc1ccc2oc(=O)c(-c3csc(Nc4ccc(O)cc4)n3)cc2c1	-8.7	-1.8	-1.0	3.3	0.4	x
CCOC(=O)C1(CC2CCCCO2)CCN(Cc2cn[nH]c2-c2cccc(F)c2)CC1 (stereo not given)	45.2*	-7.6	2.7	-8.6	-3.2	15.3
CCCCOCCCNC(=O)c1ccc2c(c1)OCO2	-1.8	3.5	0.2	-10.2	1.0	x
COc1cc(CCC(O)CC(=O)CCc2ccccc2)ccc1O (stereo not given)	45.7*	-13.7	-1.4	-16.2	7.6	15.2
Nc1c(C(=O)NCc2ccc3c(c2)OCO3)nnn1-c1ccc(OC(F)(F)F)cc1	2.8	0.4	0.4	7.4	5.4	x
NS(=O)(=O)c1ccc(-c2ccc(/C=N/NC(=O)c3ccc([N+](=O)[O-])cc3)o2)cc1	17.4	-3.4	0.0	-3.1	-7.3	x
COc1ccc(CNc2nc3ccccc3s2)cc1OC	10.9	-12.2	-4.5	0.1	8.6	x
CN(C)CCCNC(=O)CC1C[C@H](C(=O)N2CCCCC2)[C@@]2(CCc3ccccc3)c3[nH]c4ccccc4c3CCN2C1=O (stereo not given in full)	13.8	7.5	x	-2.0	-0.6	x
Cc1ccc(-n2c(=O)cc(N3CCCCCC3)[nH]c2=O)cc1	44.9*	-6.0	-0.1	-18.6	6.4	13.7
COc1cc(O)c2c(c1)OC(c1ccc(O)cc1)CC2=O (stereo not given)	73.8*	5.9	-7.9	-9.4	0.0	18.2
CSc1cccc(NC(=O)CN(c2ccc(C)cc2C)S(C)(=O)=O)c1	-4.3	1.4	1.5	12.3	4.4	x
COc1cccc(NC(=O)CN2C(=O)c3cccnc3Oc3ccc(Cl)cc32)c1	-78.7	-5.3	-3.0	-5.0	-2.8	x
COc1ccc(Nc2nnc(Cc3ccc(Cl)cc3)c(=O)[nH]2)c(OC)c1	3.6	-3.0	3.4	1.0	-1.0	x
Cc1cccc(/C=N/n2c(-c3ccncc3)n[nH]c2=S)c1	4.4	2.3	0.7	11.6	1.9	x

Screening data from PubChem BioAssay.
